Test system: murine 3T3 fibroblasts
Experiment: primary screen, percent viability or growth; higher = less effect of the substance
Protocol: Similarly, for measuring the cytotoxicity concentration (CC50) for 3T3 fibroblast cells, cultures were incubated with drugs for 72 hours and developed using Alamar Blue (Alamar Biosciences Inc, Sacramento, CA) as previously described.

SMILES	Mammalian (3T3) cell % growth at 10 uM
CCOC(=O)C1=C(COCCN)NC(C)=C(C(=O)OC)C1c1ccccc1Cl.O=S(=O)(O)c1ccccc1 (stereo not shown)	100%
COc1cc(O)c(C(=O)/C=C/c2ccc(OC)c(O)c2)c(OC)c1	6%
N#Cc1nn(-c2c(Cl)cc(C(F)(F)F)cc2Cl)c(N)c1S(=O)C(F)(F)F (stereo not shown)	100%
C[C@H]1CC[C@]2(NC1)O[C@H]1C[C@H]3[C@@H]4CC[C@H]5C[C@@H](O[C@@H]6O[C@H](CO)[C@H](O[C@@H]7O[C@H](CO)[C@@H](O)[C@H](O[C@@H]8OC[C@@H](O)[C@H](O)[C@H]8O)[C@H]7O[C@@H]7O[C@H](CO)[C@@H](O)[C@H](O)[C@H]7O)[C@H](O)[C@H]6O)CC[C@]5(C)[C@H]4CC[C@]3(C)[C@H]1[C@@H]2C	0.1%
Nc1nc(N)c2nc(-c3ccccc3)c(N)nc2n1	72.7%
CCN(CC)CCOc1ccc(C(=C(Cl)c2ccccc2)c2ccccc2)cc1	100%
COc1ccc(CCN2CCC(Nc3nc4ccccc4n3Cc3ccc(F)cc3)CC2)cc1	100%
CC(C)c1c(O)ccc2c1CC[C@H]1C(C)(C)CCC[C@]21C	67.4%
CC(C)CCC[C@@H](C)[C@H]1CC[C@H]2[C@@H]3C(=O)C=C4C[C@@H](O)CC[C@]4(C)[C@H]3CC[C@]12C	68.5%
COC(=O)CC[C@@H](C)[C@H]1CC[C@H]2[C@@H]3CC[C@@H]4C[C@H](O)CC[C@]4(C)[C@H]3C[C@H](O)[C@]12C	100%
CCC1(O)CC2CN(CCc3c([nH]c4ccccc34)C(C(=O)OC)(c3cc4c(cc3OC)N(C)C3C(O)(C(=O)OC)C(OC(C)=O)C5(CC)C=CCN6CCC43C65)C2)C1.O=S(=O)(O)O (stereo not shown)	36.2%
COc1cc(OC)c2c(=O)c(O)c(-c3ccc(OC)c(OC)c3)oc2c1	39.6%
CC(C)=CCc1c2c(c3occ(-c4ccc(O)c(O)c4)c(=O)c3c1O)C=CC(C)(C)O2	4.1%
CC1=CC(=O)C2C(C)(C)CCCC2(C)C1(O)CCc1ccoc1 (stereo not shown)	75.8%
CCCCCCc1ccc(O)cc1O.Nc1c2ccccc2nc2ccccc12	53.7%
CC(C1OC(C)(C)C(O)C1O)C1CCC2(C)C3=CCC4C(C)(C)C(=O)CCC4(C)C3CCC12C (stereo not shown)	92.7%
C=C1C(=O)C23C(O)C1CCC2C12COC3(O)C(O)C1C(C)(C)CCC2O (stereo not shown)	0.2%
CC(=O)OC1CC2C(C)(C)C(O)CCC2(C)C2CCC3(C)C(c4ccoc4)OC(=O)C4OC43C12C (stereo not shown)	76.3%
CC(CC(O)C1OC1(C)C)C1CCC2(C)C3=CCC4C(C)(C)C(=O)CCC4(C)C3CCC12C (stereo not shown)	100%
CCCOc1ccc2nc(NC(=O)OC)[nH]c2c1	52.8%
O=C(O)CC[N+](=O)[O-]	88.6%
Cc1nc2ccccn2c(=O)c1CCN1CCC(C(=O)c2ccc(F)cc2)CC1	91.6%

SMILES	Mammalian (3T3) cell % growth at 10 uM
O=C(Nc1ccc([N+](=O)[O-])cc1Cl)c1cc(Cl)ccc1O	10.5%
CC(=O)Oc1ccc2c(c1)CCC1C2CCC2(C)C1CC(OC(C)=O)[C@@H]2OC(C)=O (stereo partly shown)	60.7%
CC1(C)C(=O)C=CC2(C)C1CC(O)C1(C)C2CCC2(C)C(c3ccoc3)OC(=O)C3OC321 (stereo not shown)	76%
CNc1ccccc1C(=O)N1CCc2c([nH]c3ccccc23)C1=O	75.7%
NC(=O)c1cc([N+](=O)[O-])cc([N+](=O)[O-])c1	97.2%
COc1cc2nc(N3CCN(C(=O)c4ccco4)CC3)nc(N)c2cc1OC.Cl	70.7%
Cl.OC(c1cc(C(F)(F)F)nc2c(C(F)(F)F)cccc12)C1CCCCN1 (stereo not shown)	94.7%
COc1cc(-c2cc(=O)c3c(O)c(OC)c(OC)c(OC)c3o2)cc(OC)c1OC	4%
CO[C@H]1C[C@H](O[C@H]2[C@H](C)[C@@H](O[C@@H]3O[C@H](C)C[C@H](N(C)C)[C@H]3O)[C@@H](C)C[C@@]3(CO3)C(=O)[C@H](C)[C@@H](O)[C@@H](C)[C@@H](C)OC(=O)[C@@H]2C)O[C@@H](C)[C@@H]1O.O=P(O)(O)O	100%
CCC1(O)CC(OC2CC(N(C)C)C(O)C(C)O2)c2c(cc3c(c2O)C(=O)c2c(O)ccc(O)c2C3=O)C1C(=O)OC (stereo not shown)	0.8%
Cc1cccc2c3c(ccc12)C1=C(C(=O)C3=O)[C@@H](C)CO1	77.1%
COC(=O)C1(C)CCCC2(C)c3ccc(O)c(C(C)C)c3CCC12 (stereo not shown)	38.5%
O=c1c(O)c(-c2ccccc2)oc2ccccc12	85.7%
CCC1(O)C(=O)OCc2c1cc1n(c2=O)Cc2cc3cc(O)ccc3nc2-1 (stereo not shown)	23.9%
Nc1ccn([C@@H]2O[C@H](CO)[C@@H](O)[C@@H]2O)c(=O)n1	48.4%
COC1C=CC23c4cc5c(cc4CN(CC2O)C3C1)OCO5 (stereo not shown)	36.2%
CNCCC=C1c2ccccc2CCc2ccccc21	100%
Clc1ccccc1C(c1ccccc1)(c1ccccc1)n1ccnc1	100%
Oc1ccc(/C=C\c2cc(O)cc(O)c2)cc1	24.8%
CC1(C)C(=O)C2OC2C2(C)C1CC(O)C1(C)C2CCC2(C)C(c3ccoc3)OC(=O)C3OC321 (stereo not shown)	77.3%
C=C1CC[C@@H]2C(CC2(C)C)C(=O)CC[C@H]1O (stereo partly shown)	2.6%
COc1cc2c(cc1OC)C1C(=O)c3ccc4oc(C(C)C)cc4c3OC1CO2 (stereo not shown)	39.7%

SMILES	Mammalian (3T3) cell % growth at 10 uM
COc1ccc(-c2cc(=O)c3c(O)cc(O)cc3o2)cc1	77.4%
CCN(CCCCOC(=O)c1ccc(OC)c(OC)c1)C(C)Cc1ccc(OC)cc1 (stereo not shown)	92.3%
C[C@H]1COC2=C1C(=O)C(=O)c1c2ccc2c1CCCC2(C)C	87%
CC(Cc1cccc(C(F)(F)F)c1)NCCOC(=O)c1ccccc1 (stereo not shown)	96.6%
CCN(CC)Cc1cc(Nc2ccnc3cc(Cl)ccc23)ccc1O	24.4%
COC(=O)[C@H]1[C@H]2C[C@@H]3c4[nH]c5cc(OC)ccc5c4CCN3C[C@H]2C[C@@H](OC(=O)c2cc(OC)c(OC)c(OC)c2)[C@@H]1OC	100%
O=c1c(-c2ccc(O)cc2)coc2cc(O)cc(O)c12	100%
COC(=O)C1(C)CCCC2(C)c3ccc(C(C)C)cc3C(=O)CC12 (stereo not shown)	91.8%
CC[C@@H](C(=O)[C@@H](C)[C@@H](O)[C@H](C)CCc1ccc(C)c(O)c1C(=O)O)[C@H]1O[C@](CC)([C@H]2CC[C@](O)(CC)[C@H](C)O2)C[C@@H]1C	50.1%
O=C(/C=C(/O)c1ccccc1)c1ccccc1O	100%
Oc1ccc2c(c1)O[C@H](c1ccc(O)c(O)c1)[C@@H](O)C2	97.8%
COc1cc(O)c(C(=O)c2ccccc2)cc1O	47.4%
CCCCc1oc2ccccc2c1C(=O)c1cc(I)c(OCCN(CC)CC)c(I)c1.Cl	86.7%
C[C@@H]1C[C@@H]([C@H](O)CC2CC(=O)NC(=O)C2)C(=O)[C@@H](C)C1	36.9%
CCC(=C(c1ccccc1)c1ccc(OCCN(C)C)cc1)c1ccccc1	97%
CCC(=O)O[C@H]1CC[C@H]2[C@@H]3CCc4cc(O)ccc4[C@H]3CC[C@]12C	100%
COc1ccc(-c2coc3cc(O)ccc3c2=O)c(O)c1O	1.4%
CN(C)CCCN1c2ccccc2Sc2ccc(Cl)cc21	99.3%
CCN(CC)CCCC(C)Nc1c2ccc(Cl)cc2nc2ccc(OC)cc12.Cl.Cl (stereo not shown)	5.3%
COc1ccc2c(c1)OCC(Cc1ccc(OC)c(OC)c1)C2=O (stereo not shown)	84.5%

Reference: article PMC4102417
